# Records with an inconclusive call do not appear. Active and inactive are the calls of the source. Unless noted, no stated cut-off is given here; in the data, active means inhibition above about 80%; inactive means the rest.
# Tests used:
# [1] = viability loss in pontine glioma line – cell-based, SU-DIPG-IV, MIPE4.0, CellTiter-Glo, qHTS, dose response (AID 1347063; cut-off not given, nearly all actives have AC50 up to about 30 µM;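 further: compound exposure lasted 48 hours before the viability readout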); settings: CellTiter-Glo ATP luminescence
# [2] = viability loss in pontine glioma line – cell-based, SU-DIPG-XIII, MIPE5.0, CellTiter-Glo, qHTS, dose response (AID 1347064; cut-off not given, nearly all actives have AC50 up to about 23 µM;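 on AC50: cells exposed to compound for 48 hours before the viability read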); settings: CellTiter-Glo ATP luminescence
# [3] = viability loss in pontine glioma line – cell-based, SU-DIPG-XXV, MIPE5.0, CellTiter-Glo, qHTS, dose response (AID 1347065; cut-off not given, nearly all actives have AC50 up to about 26 µM;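 further: cells exposed to compound for 48 hours before ATP readout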); settings: CellTiter-Glo ATP luminescence
# [4] = growth inhibition, single agent or in combination, cell-based, chromothripsis tumors, cisplatin or BGB combos (AID 1671449); settings: LFS_MB_P medulloblastoma cells;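 further: cells exposed for 96 hours; 0% = vehicle DMSO and 100% = killing by high DMSO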
# [5] = growth inhibition, single agent and combos, cell-based, chromothripsis tumors, cisplatin or BGB combos (AID 1671450); settings: HDN33 neuroblastoma cells, stronger effect = higher value;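 further: cells exposed to compound for four days; 0% = vehicle DMSO and 100% = cell killing by high DMSO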
# [6] = growth inhibition, single agents and combos, ICB984, cell-based, cisplatin or BGB combos, synergistic combos for chromothripsis tumors (AID 1671451; call rule not given here;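 further: cells exposed for 96 hours before readout; 0% = vehicle DMSO and 100% = killing by high DMSO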); settings: ICB984 medulloblastoma cells, drug combinations, stronger effect = higher value
# [7] = growth inhibition, single agents and combos, HTB85, cell-based, BGB or cisplatin IC20 combos, synergistic combos for chromothripsis tumors (AID 1671453); settings: HTB85 osteosarcoma cells, drug combinations, stronger effect = higher value;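 further: cells exposed for 96 hours before readout; 0% = vehicle DMSO and 100% = high DMSO killing control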
# [8] = growth inhibition, MDA-MB-436, cell-based, BGB or cisplatin combos, synergistic combos for chromothripsis tumors (AID 1671458; call rule not given here;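 further: cells exposed for 96 hours; 0% = vehicle DMSO and 100% = killing by high DMSO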); settings: MDA-MB-436 breast carcinoma growth inhibition, drug combinations, stronger effect = higher value
# [9] = BT084 cell growth, single and combined drugs, ICGC_MB145, cisplatin and BGB IC40 combos (AID 1671461); settings: BT084 medulloblastoma cells, drug combinations, stronger effect = higher value;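 further: cells exposed to drugs for 96 hours; 0% = vehicle DMSO and 100% = high DMSO full killing control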
# [10] = RCMB18 cell growth, single agent and combined, cisplatin and BGB IC40 combos (AID 1671462); settings: RCMB18 medulloblastoma cells, stronger effect = higher value;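 further: cells exposed to compound for four days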
# [11] = CRL1545 cell growth, single agent and combined, cisplatin and BGB IC20 combos (AID 1671464); settings: CRL1545 osteosarcoma cells, stronger effect = higher value;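 further: cells exposed to compound for 96 hours before readout; 0% = vehicle DMSO and 100% = high DMSO killing control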
# [12] = JHH-DIPG-1 glioma cell viability, MIPE5.0 library, CellTiter-Glo luminescence, qHTS (AID 1347067; cut-off not given, nearly all actives have AC50 up to about 26 µM;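 further: cells exposed to compound for 48 hours before readout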); settings: JHH-DIPG-1 glioma viability, CellTiter-Glo ATP luminescence
# [13] = compounds altering circadian rhythm period length – cell-based, LOPAC library, luminescence reporter (AID 2774; call rule not given here;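 further: values are relative to mean of DMSO wells on each plate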); settings: circadian reporter cells, at 7 µM, actives lie on both sides
# [14] = compounds altering viability of human ES cells (AID 493140; call rule not given here;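 further: cells exposed to compounds for four days before counting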); settings: human embryonic stem cell survival screen; stronger effect = higher value
# [15] = system: Hepatitis C virus NS3 helicase; assay: blockers of NS3h binding to ssDNA – biochemical, fluorescence polarization, LOPAC1280 library, primary screen (AID 687035; in the data active means inhibition above about 37%); settings: Purified HCV NS3 helicase, Cy5-dT15 ssDNA binding fluorescence polarization; stronger effect = higher value; concentration not given here
# [16] = compounds altering Cy5-DNA-NS3h complex signal – biochemical, LOPAC1280, artefact control for HCV NS3 helicase inhibitor project (AID 687037; call rule not given here); settings: Cy5-DNA-NS3h complex fluorescence interference counterscreen
# [17] = growth inhibition of DIPG cells – cell-based, MIPE4.0 library, CellTiter-Glo luminescence, qHTS (AID 1347066; cut-off not given, nearly all actives have AC50 up to about 30 µM;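 further: cells exposed to compound for 48 hours before readout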); settings: SU-DIPG-VI viability, CellTiter-Glo ATP luminescence
# [18] = blockers of cellular phospholipid synthesis – cell-based, LOPAC library, screen 4, primary screen (AID 1347384; call rule not given here); settings: animal cells, phospholipid biosynthesis inhibition screen; at 10 µM
# [19] = target: Mitogen-activated protein kinase 7 (Homo sapiens) (UniProt Q13164); assay: Gal4-ERK5 driven luciferase induction – cell-based, HTS, primary screen (AID 1508626;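 active means luciferase signal above three times the same-plate solvent-only control wells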;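 further: luciferase driven by Gal4-ERK5 fusion binding five Gal4 sites before minimal TATA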); settings: HeLa Gal4-ERK5 transactivation, 18 h, at 5 µM, stronger effect = higher value
# [20] = measured here: with BGB IC20 combination, at 0.5 µM
# [21] = measured here: with cisplatin IC20 combination, at 0.5 µM
# Chain of Mitogen-activated protein kinase 7 (Homo sapiens) (Q13164 whole entry, looked up, the tested form may be a part): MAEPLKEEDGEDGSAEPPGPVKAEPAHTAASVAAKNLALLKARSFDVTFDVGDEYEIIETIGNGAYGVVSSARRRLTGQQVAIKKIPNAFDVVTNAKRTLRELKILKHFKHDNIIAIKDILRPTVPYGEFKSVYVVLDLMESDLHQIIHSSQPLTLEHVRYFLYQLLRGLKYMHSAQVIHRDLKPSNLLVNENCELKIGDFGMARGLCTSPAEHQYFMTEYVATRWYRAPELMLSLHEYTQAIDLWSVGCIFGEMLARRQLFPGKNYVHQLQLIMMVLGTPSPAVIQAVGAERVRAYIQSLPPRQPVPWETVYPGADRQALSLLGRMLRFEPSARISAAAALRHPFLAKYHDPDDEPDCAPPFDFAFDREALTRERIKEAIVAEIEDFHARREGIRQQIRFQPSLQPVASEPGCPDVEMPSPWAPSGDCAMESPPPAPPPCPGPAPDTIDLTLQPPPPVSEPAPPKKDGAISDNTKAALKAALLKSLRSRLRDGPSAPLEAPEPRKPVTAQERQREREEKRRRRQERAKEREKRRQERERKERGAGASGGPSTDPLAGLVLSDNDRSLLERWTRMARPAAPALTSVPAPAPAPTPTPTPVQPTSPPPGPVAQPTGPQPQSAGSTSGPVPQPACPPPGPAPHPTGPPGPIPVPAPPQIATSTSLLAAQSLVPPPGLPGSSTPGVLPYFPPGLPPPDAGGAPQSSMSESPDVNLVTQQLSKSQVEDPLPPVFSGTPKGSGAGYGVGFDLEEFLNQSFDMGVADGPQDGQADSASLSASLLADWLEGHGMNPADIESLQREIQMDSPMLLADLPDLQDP
smiles,measurement,setting,value
C[C@@H](CN1CC(=O)NC(=O)C1)N1CC(=O)NC(=O)C1,outcome,[1],inactive
same,outcome,[2],inactive
same,outcome,[3],inactive
same,inhibition,"[4]; at 0.5 µM, stronger effect = higher value",-25.4% (inactive)
same,inhibition,"[4]; measured here: combination with BGB IC20, at 0.005 µM",7.12%
same,inhibition,"[4]; measured here: combination with BGB IC40, at 0.005 µM",4.81%
same,inhibition,"[4]; measured here: combination with BGB IC40, at 0.05 µM",-36.6%
same,inhibition,"[4]; measured here: combination with cisplatin, at 0.5 µM, stronger effect = higher value",-24.5%
same,inhibition,"[4]; measured here: combination with cisplatin, at 5 µM, stronger effect = higher value",-14.8%
same,inhibition,"[5]; BGB combo, at 5 µM",79.1%
same,inhibition,[5]; at 0.5 µM,-24% (inactive)
same,inhibition,"[5]; cisplatin combo, at 5 µM",-19.4%
same,inhibition,[5]; [20],-11.3%
same,inhibition,[5]; [21],-36.9%
same,inhibition,"[5]; single agent, at 5 µM",13.8%
same,inhibition,"[6]; BGB IC20 combo, at 0.005 µM",-2.91%
same,inhibition,"[6]; BGB IC40 combo, at 0.005 µM",-23%
same,inhibition,"[6]; BGB IC40 combo, at 0.05 µM",11.5%
same,inhibition,[6]; at 0.5 µM,-30.5% (inactive)
same,inhibition,"[6]; cisplatin combo, at 0.05 µM",8.27%
same,inhibition,"[6]; cisplatin combo, at 0.5 µM",-19.9%
same,inhibition,"[6]; cisplatin combo, at 5 µM",-27.8%
same,inhibition,"[6]; measured here: 5 uM single agent, at 5 µM",-8.08%
same,inhibition,[7]; at 0.5 µM,-26.1% (inactive)
same,inhibition,"[7]; measured here: with BGB IC20, at 0.5 µM",-21.1%
same,inhibition,"[7]; measured here: with BGB IC20, at 5 µM",-21.1%
same,inhibition,"[7]; measured here: with cisplatin IC20, at 0.5 µM",-39.6%
same,inhibition,"[7]; measured here: with cisplatin IC20, at 5 µM",-43.4%
same,inhibition,"[7]; single agent, at 5 µM",-10%
same,inhibition,[8]; at 0.5 µM,-7.66% (inactive)
same,inhibition,"[8]; measured here: BGB combination, at 0.5 µM",2.41%
same,inhibition,"[8]; measured here: BGB combination, at 5 µM",-3.41%
same,inhibition,"[8]; measured here: cisplatin combination, at 0.5 µM",-18.8%
same,inhibition,"[8]; measured here: cisplatin combination, at 5 µM",-28.2%
same,inhibition,[9]; at 0.5 µM,-9.97% (inactive)
same,inhibition,"[9]; cisplatin combination, at 0.5 µM",-43.1%
same,inhibition,"[9]; cisplatin combination, at 5 µM",-2.65%
same,inhibition,"[9]; measured here: BGB IC40 combination 0.05 uM, at 0.05 µM",19.5%
same,inhibition,"[9]; single agent, at 5 µM",-11.9%
same,inhibition,[10]; at 0.5 µM,-20.1% (inactive)
same,inhibition,"[10]; cisplatin combo, at 5 µM",-55.6%
same,inhibition,"[10]; measured here: BGB IC40 combination, at 0.05 µM",-8.51%
same,inhibition,"[10]; measured here: combination with cisplatin, at 0.5 µM",-37.1%
same,inhibition,"[10]; single agent, at 5 µM",-16.8%
same,inhibition,[11]; at 0.5 µM,-44.1% (inactive)
same,inhibition,[11]; [20],-33.6%
same,inhibition,[11]; [21],-51.8%
same,inhibition,"[11]; single agent, at 0.05 µM",-57.8%
same,inhibition,"[11]; single agent, at 5 µM",-52.7%
CN(C(=O)c1c(O)c2ccccc2n(C)c1=O)c1ccccc1,outcome,[12],inactive
C1COC(NC(C2CC2)C2CC2)=N1,period change,[13],0.03 h (inactive)
same,survival,[14],19 (inactive)
same,inhibition,[15],0% (inactive)
same,fluorescence ratio (interference),[16],1 (inactive)
same,outcome,[2],inactive
same,outcome,[3],inactive
same,outcome,[17],inactive
same,outcome,[12],inactive
same,outcome,[18],inactive
CC[C@]1(O)C[C@H]2CN(CCc3c([nH]c4ccccc34)[C@@](C(=O)OC)(c3cc4c(cc3OC)N(C=O)[C@H]3[C@@](O)(C(=O)OC)[C@H](OC(C)=O)[C@]5(CC)C=CCN6CC[C@]43[C@@H]65)C2)C1,AC50,[2],332 nM (active)
same,AC50,[3],29.5 nM (active)
same,AC50,[12],29.5 nM (active)
same,luciferase signal,[19],72 AU (inactive)

# From PubChem BioAssay
